Values without a mark were called inactive.

This test relates to Vero E6 infected with SARS-CoV-2. The test is described as follows: SARS-CoV-2 infection rate relative to infected DMSO; higher = more infection, active = 60 or less. The conditions noted are these: 24 h.
On to `CC(O)CN1CCN(CC(=O)[O-])CCN(CC(=O)[O-])CCN(CC(=O)[O-])CC1.[Gd+3]` (stereo not given) [gadoteridol] (10 µM), for which the SARS-CoV-2 infection rate is 108%.
Consider `c1ccc2sc(SN3CCOCC3)nc2c1` [N-oxydiethylenebenzothiazole-2-sulfenamide] (10 µM), for which the SARS-CoV-2 infection rate was 104%.
On to `c1ccc(-c2n[nH]cc2-c2ccnc3ccccc23)nc1` (10 µM), for which the SARS-CoV-2 infection rate is 114%.
Turning to `COc1cc2c(NC3CCN(CC4CCCCC4)CC3)nc(N3CCCN(C(C)C)CC3)nc2cc1OCCCN1CCCCC1` (0.833333 µM), the SARS-CoV-2 infection rate was 92%.
Take `O=C(N[C@H]1CCN(C(=O)c2cc(C(F)(F)F)cc(C(F)(F)F)c2)[C@H](Cc2ccc(Cl)cc2)C1)c1ccnc2ccccc12` (10 µM): the SARS-CoV-2 infection rate is 81.5%.
`Cc1c(Cl)cccc1Nc1ccccc1C(=O)O` [tolfenamic-acid] (10 µM): the SARS-CoV-2 infection rate is 110%.
Under `COc1cc2c(cc1OC)CN(CCc1ccc(NC(=O)c3cc(OC)c(OC)cc3NC(=O)c3cnc4ccccc4c3)cc1)CC2` [tariquidar] (10 µM) stands 108%.
Consider `CNC(=O)c1cc(Oc2ccc(NC(=O)Nc3cc(C(C)(C)C)nn3-c3ccc4ncccc4c3)c(F)c2)ccn1` [rebastinib] (0.833333 µM), for which the SARS-CoV-2 infection rate is 106%.
`CC(N)C12CC3CC(CC(C3)C1)C2` (stereo not given) [rimantadine] (10 µM): the SARS-CoV-2 infection rate was 102%.
Under `CC[C@H]1[C@@H](O)[C@@H]2[C@H](CC[C@]3(C)[C@@H]([C@H](C)CCC(=O)O)CC[C@@H]23)[C@@]2(C)CC[C@@H](O)C[C@@H]12` [obeticholic-acid] (10 µM) stands 101%.

Source of the values: the supplement of paper PMC13380429.
